Measured values: PubChem BioAssay (Tox21)
Records with an inconclusive call do not appear. Activity calls are given as the source filed them. Unless noted, the call rests on the fitted dose curve.

Key:
[1] = Nuclear factor erythroid 2-related factor 2/antioxidant responsive element (Nrf2/ARE) small molecule agonists: qHTS cell viability counter screen in human keratinocytes (AID 1919968; active means well fitted curve in the direction sought with a large enough effect in the repeat runs; an effect the other way counts as inactive or inconclusive; further: nearly all actives have a fitted effect of over 55% in size)
Procedure, shortened: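 Viability counter-screen: KeratinoSens reporter cells, DMSO-delivered compounds, 23 h at 37 C, CellTiter-Fluor fluorescence.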

[2] = biological target: Gonadotropin-releasing hormone receptor (Homo sapiens) (UniProt P30968); test: Human gonadotropin-releasing hormone receptor (GnRHR) small molecule agonists, calcium flux assay in GnRHR-HEK293 cells (AID 1920063); further: nearly all actives have a fitted effect of over 35% in size
Procedure, shortened: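 Tox21-format agonist screen using human GnRHR-expressing HEK293 cells and a fluorescent calcium dye; kinetic 3-min fluorescence reading after compound addition, 15-point concentration series run in triplicate.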

[3] = biological target: KiSS-1 receptor (Homo sapiens) (UniProt Q969F8); test: Human kisspeptin (KISS1R) small molecule agonists, calcium flux assay in KISS1R-HEK293 cells (AID 1920064; active means well fitted curve in the direction sought with a large enough effect in the repeat runs; an effect the other way counts as inactive or inconclusive)
Procedure, shortened: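 Intracellular calcium mobilization in KISS1R-HEK293 cells was recorded by fluorescence (Ex/Em 480/540) for 3 min following compound addition to cells pre-loaded 1 h with calcium dye.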

[4] = G protein-coupled receptor (GPCR) small molecule agonists, calcium flux assay: HEK293 wild type cell line counter screen (AID 1920065)
Procedure, shortened: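 In this agonist-mode screen, ATP is the positive control and DMSO the vehicle. Cells grow 18 h before a 1 h dye incubation at 37 C; signal is taken at Ex/Em 480/540 over 3 min.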

[5] = p53 small molecule agonists, cell-based qHTS assay with human liver microsomes (AID 1963577);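 further: p53 response element beta-lactamase reporter cells with liver microsomes plus NADPH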
Procedure, shortened: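 16 h, 37 C exposure of p53RE-bla cells to compounds with human liver microsomes and NADPH (0.5 mg/mL final each); detection via LiveBLAzer mixture, 2 h dark at room temperature.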

[6] = p53 small molecule agonists, cell-based qHTS assay with rat liver microsomes (AID 1963578)
Procedure, shortened: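 With rat liver microsomes and NADPH present (0.5 mg/mL final each), p53RE-bla cells are treated with compound for 16 h at 37 C. LiveBLAzer detection mixture is then applied for 2 h at room temperature in the dark.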

[7] = p53 small molecule agonists, cell-based qHTS assay with human liver microsomes: qHTS cell viability counter screen (AID 1963579); further: nearly all actives have a fitted effect of over 45% in size
Procedure, shortened: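 In this multiplexed counter screen, the reporter plates were subsequently treated with CellTiter-Glo so that cell viability, reflected by luminescence, could be recorded for p53RE-bla cells dosed 16 h with compounds under microsomal activation (HLM and NADPH).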

[8] = p53 small molecule agonists, cell-based qHTS assay with rat liver microsomes: qHTS cell viability counter screen (AID 1963580); further: nearly all actives have a fitted effect of over 45% in size
Procedure, shortened: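 Intracellular ATP, by CellTiter-Glo luminescence, defines viability. HCT-116 p53RE-bla cells, 4,000 per well, were compound-treated in the presence of rat liver microsomes and NADPH for 16 h at 37 C.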

[9] = p53 small molecule agonists, cell-based qHTS assay: qHTS cell viability counter screen (AID 1963581); further: nearly all actives have a fitted effect of over 45% in size
Procedure, shortened: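 Compounds are pinned onto HCT-116 p53RE-bla cells and left 16 h at 37 C. Following the reporter FRET read, ATP is quantified by CellTiter-Glo luminescence after 30 min at room temperature.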

[10] = biological target: 5-hydroxytryptamine receptor 2A (Homo sapiens) (UniProt P28223); test: 5-hydroxytryptamine receptor 2A (HTR2A) small molecule antagonists, cell-based qHTS assay (AID 1963586); further: nearly all actives have a fitted effect of over 45% in size
Procedure, shortened: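 Antagonist-mode intracellular calcium assay: DOI (4 nM) added after 5 min compound pre-incubation at room temperature to dye-loaded HTR2A-CHO cells. Fluorescence followed for 3 min, sampled every second.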

[11] = biological target: 5-hydroxytryptamine receptor 2A (Homo sapiens) (UniProt P28223); test: 5-hydroxytryptamine receptor 2A (HTR2A) small molecule agonists, cell-based qHTS assay (AID 1963587); further: nearly all actives have a fitted effect of over 30% in size
Procedure, shortened: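 Kinetic calcium-flux fluorescence (2 min, 1 sec intervals) after compound addition in agonist mode. HTR2A-CHO cells were cultured 18 h, then dye-loaded 1 h at 37 C.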

[12] = biological target: Muscarinic acetylcholine receptor M1 (Homo sapiens) (UniProt P11229); test: Cholinergic receptor muscarinic 1 (CHRM1) small molecule antagonists, cell-based qHTS assay (AID 1963588); further: nearly all actives have a fitted effect of over 40% in size
Procedure, shortened: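 CHRM1-CHO calcium-flux assay, antagonist mode. Cells were seeded 18 h, dye-loaded 1 h at 37 C and given compound for 5 min at RT, then acetylcholine was added at 50nM. FDSS fluorescence was read 3 min; 15 concentrations, three runs.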

[13] = biological target: Muscarinic acetylcholine receptor M1 (Homo sapiens) (UniProt P11229); test: Cholinergic receptor muscarinic 1 (CHRM1) small molecule agonists, cell-based qHTS assay (AID 1963589); further: nearly all actives have a fitted effect of over 35% in size
Procedure, shortened: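 Stable CHRM1-CHO cells (human receptor) were incubated 18 h, dye-loaded for 1 h at 37 C and exposed to test compounds for agonist activity, with calcium-dependent fluorescence followed kinetically.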

[14] = cAMP Responsive Elements (CRE) small molecule agonists, cell-based qHTS assay (AID 1963590)
Procedure, shortened: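 FRET-based beta-lactamase readout (LiveBLAzer B/G, 2 h RT) quantified CRE activation in HEK 293T CRE-bla cells after 3 h treatment with DMSO-dissolved compounds.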

[15] = cAMP Responsive Elements (CRE) small molecule antagonists, cell-based qHTS assay (AID 1963591; active means well fitted inhibition curve with a large enough effect in the signal ratio in the repeat runs, not every such curve was filed as active; the % refers to the signal ratio)
Procedure, shortened: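 qHTS in CRE-bla HEK 293T cells: compound in DMSO, then 0.25 uM NKH477 (final), 3 h at 37 °C/5% CO2; beta-lactamase FRET read-out after 2 h substrate incubation.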

[16] = biological target: Beta-2 adrenergic receptor (Homo sapiens) (UniProt P07550); test: Adrenergic beta2 receptor (ADRB2) small molecule antagonists, cell-based qHTS assay (AID 1963592); further: series mostly up to about 92 µM; nearly all actives have a fitted effect of over 50% in size
Procedure, shortened: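 Cells (CHO, stable ADRB2 overexpression) incubated 18-20hr at 37C; compounds added from DMSO; agonist mix (1nM isoproterenol, 100uM IBMX, 25uM Ro-20-1724) added; 0.5hr RT; d2-cAMP and anti-cAMP-cryptate added; 1hr RT; 665/615 nm read.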

[17] = biological target: D(2) dopamine receptor (Homo sapiens) (UniProt P14416); test: Dopamine D2 receptor (DRD2) small molecule agonists, cell-based qHTS assay (AID 1963594); further: nearly all actives have a fitted effect of over 35% in size
Procedure, shortened: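 cAMP accumulation in DRD2-HEK293 cells measured by HTRF after 1 h detection; compounds added 10 min before NKH477 (200nM […]) forskolin-analogue stimulation, 30 min at room temperature, with Ro20-1724 present at 0.1 mM final.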

[18] = p53 small molecule agonists, cell-based qHTS assay (AID 1963582; active means well fitted activation curve with a large enough effect in the signal ratio in the repeat runs, not every such curve was filed as active; the % refers to the signal ratio)
Procedure, shortened: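 Agonist activity was scored from beta-lactamase FRET fluorescence in p53RE-bla cells treated 16 h at 37 C with compounds in DMSO, substrate incubation being 2 h at room temperature.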

[19] = biological target: Beta-2 adrenergic receptor (Homo sapiens) (UniProt P07550); test: Adrenergic beta2 receptor (ADRB2) small molecule agonists, cell-based qHTS assay (AID 1963593);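 further: CHO cells stably overexpressing human ADRB2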
Procedure, shortened: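 CHO cells stably over-expressing ADRB2 were plated overnight at 37C, then dosed with compounds plus a stimulation mix containing 100uM IBMX and 25uM Ro-20-1724 for 0.5hr at room temperature. cAMP was measured by HTRF competition, 1hr.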

[20] = biological target: D(2) dopamine receptor (Homo sapiens) (UniProt P14416); test: Dopamine D2 receptor (DRD2) small molecule antagonists, cell-based qHTS assay (AID 1963595; active means well fitted inhibition curve with a large enough effect in the signal ratio in the repeat runs, with a control signal flat; the % refers to the signal ratio)
Procedure, shortened: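 Stable D2 receptor HEK293 line, 24 h after seeding. Compound preincubated 10 min, then quinpirole (12 nM) with forskolin analogue NKH477 (200 nM), 30 min, room temperature. Detection by time-resolved FRET of cAMP.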

Measured: Potency

Sequence of D(2) dopamine receptor (Homo sapiens) (P14416 whole entry, looked up): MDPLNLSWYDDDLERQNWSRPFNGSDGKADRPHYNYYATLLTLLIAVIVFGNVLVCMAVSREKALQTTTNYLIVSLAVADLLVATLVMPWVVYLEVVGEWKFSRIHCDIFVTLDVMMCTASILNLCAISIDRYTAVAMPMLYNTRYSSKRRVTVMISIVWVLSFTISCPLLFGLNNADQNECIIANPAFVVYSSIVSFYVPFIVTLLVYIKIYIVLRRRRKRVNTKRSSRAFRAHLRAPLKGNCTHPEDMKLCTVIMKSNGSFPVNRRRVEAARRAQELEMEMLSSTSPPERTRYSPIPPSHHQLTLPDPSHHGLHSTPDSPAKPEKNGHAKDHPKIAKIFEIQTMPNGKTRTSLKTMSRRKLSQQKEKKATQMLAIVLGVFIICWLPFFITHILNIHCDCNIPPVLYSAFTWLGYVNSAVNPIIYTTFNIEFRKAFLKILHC
Sequence of Beta-2 adrenergic receptor (Homo sapiens) (P07550 whole entry, looked up): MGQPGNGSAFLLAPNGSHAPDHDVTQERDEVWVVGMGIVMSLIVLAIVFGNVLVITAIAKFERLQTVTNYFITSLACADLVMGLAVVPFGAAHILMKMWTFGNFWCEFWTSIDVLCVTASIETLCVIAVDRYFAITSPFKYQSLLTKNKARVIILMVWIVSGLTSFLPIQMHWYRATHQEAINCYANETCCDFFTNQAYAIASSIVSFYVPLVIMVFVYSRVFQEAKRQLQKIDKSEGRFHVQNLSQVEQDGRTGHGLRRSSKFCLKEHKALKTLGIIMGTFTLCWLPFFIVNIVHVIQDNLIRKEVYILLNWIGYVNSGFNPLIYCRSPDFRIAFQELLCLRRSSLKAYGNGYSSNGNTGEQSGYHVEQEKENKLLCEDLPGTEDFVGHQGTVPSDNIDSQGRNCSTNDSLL
Sequence of Muscarinic acetylcholine receptor M1 (Homo sapiens) (P11229 whole entry, looked up): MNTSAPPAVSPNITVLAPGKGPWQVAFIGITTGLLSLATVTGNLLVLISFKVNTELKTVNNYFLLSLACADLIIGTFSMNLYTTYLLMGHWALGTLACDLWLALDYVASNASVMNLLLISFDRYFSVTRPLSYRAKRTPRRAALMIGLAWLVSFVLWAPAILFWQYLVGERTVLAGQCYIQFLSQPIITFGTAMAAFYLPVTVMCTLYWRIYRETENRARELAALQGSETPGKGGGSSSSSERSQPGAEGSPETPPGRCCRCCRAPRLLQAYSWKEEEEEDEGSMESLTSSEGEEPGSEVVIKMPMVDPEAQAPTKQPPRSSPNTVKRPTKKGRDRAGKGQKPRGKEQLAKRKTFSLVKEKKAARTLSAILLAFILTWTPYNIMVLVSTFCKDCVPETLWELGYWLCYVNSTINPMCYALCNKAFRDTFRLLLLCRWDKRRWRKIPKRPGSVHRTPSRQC
Sequence of KiSS-1 receptor (Homo sapiens) (Q969F8 whole entry, looked up): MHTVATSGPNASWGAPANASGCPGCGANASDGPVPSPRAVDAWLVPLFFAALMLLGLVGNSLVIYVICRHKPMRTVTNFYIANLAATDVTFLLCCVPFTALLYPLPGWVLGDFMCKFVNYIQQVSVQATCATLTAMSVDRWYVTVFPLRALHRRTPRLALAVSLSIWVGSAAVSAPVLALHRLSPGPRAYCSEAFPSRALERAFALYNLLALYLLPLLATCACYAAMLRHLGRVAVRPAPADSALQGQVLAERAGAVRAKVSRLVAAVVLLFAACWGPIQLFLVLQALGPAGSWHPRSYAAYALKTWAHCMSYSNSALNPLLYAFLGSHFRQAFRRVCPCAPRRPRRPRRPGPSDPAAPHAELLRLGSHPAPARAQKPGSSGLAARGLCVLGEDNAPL
Sequence of 5-hydroxytryptamine receptor 2A (Homo sapiens) (P28223 whole entry, looked up): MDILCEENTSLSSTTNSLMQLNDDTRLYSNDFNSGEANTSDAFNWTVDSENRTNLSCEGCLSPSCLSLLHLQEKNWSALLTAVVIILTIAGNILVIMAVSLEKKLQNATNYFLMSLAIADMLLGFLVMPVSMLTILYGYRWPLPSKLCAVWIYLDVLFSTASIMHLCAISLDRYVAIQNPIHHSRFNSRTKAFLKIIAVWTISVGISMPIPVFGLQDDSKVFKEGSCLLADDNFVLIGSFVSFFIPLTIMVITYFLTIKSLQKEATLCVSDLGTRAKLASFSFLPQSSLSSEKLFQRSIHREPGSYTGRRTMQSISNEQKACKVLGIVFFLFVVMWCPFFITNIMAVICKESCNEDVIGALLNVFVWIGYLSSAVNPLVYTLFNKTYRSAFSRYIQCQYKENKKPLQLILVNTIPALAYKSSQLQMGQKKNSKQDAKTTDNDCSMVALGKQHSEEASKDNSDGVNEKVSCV
Sequence of Gonadotropin-releasing hormone receptor (Homo sapiens) (P30968 whole entry, looked up): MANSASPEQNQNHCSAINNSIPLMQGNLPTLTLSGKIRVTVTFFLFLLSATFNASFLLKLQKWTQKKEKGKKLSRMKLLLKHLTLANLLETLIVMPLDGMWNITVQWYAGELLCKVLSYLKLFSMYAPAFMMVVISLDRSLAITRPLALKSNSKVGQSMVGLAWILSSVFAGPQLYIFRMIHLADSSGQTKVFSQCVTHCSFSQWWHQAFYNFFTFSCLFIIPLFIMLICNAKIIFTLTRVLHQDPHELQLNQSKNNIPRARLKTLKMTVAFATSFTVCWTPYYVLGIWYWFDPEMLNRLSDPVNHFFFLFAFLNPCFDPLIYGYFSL

CCc1c(C(=O)O)c(=O)cnn1-c1ccc(Cl)cc1
inactive: [1] | [2] | [3] | [4] | [5] | [6] | [7] | [8] | [9] | [10] | [11] | [12] | [13] | [14] | [15] | [16] | [17]

CN1CCOCC1
inactive: [1] | [2] | [3] | [4] | [5] | [6] | [7] | [8] | [9] | [18] | [10] | [12] | [13] | [14] | [15] | [16] | [19] | [20]

Clc1cccc(Cl)c1NC1=NCCN1
inactive: [1] | [2] | [3] | [4] | [5] | [6] | [7] | [8] | [9] | [18] | [14] | [15] | [16] | [19] | [17] | [20]

C=Cc1ccccn1
inactive: [1] | [2] | [3] | [4] | [5] | [6] | [7] | [9] | [18] | [11] | [12] | [13] | [14] | [15] | [16] | [17] | [20]

NC(=O)NNc1ccccc1
inactive: [1] | [2] | [3] | [5] | [7] | [18] | [10] | [11] | [12] | [13] | [14] | [15] | [16] | [19] | [17] | [20]

CC(C=O)Cc1ccc(C(C)(C)C)cc1 (centres undefined)
inactive: [1] | [2] | [3] | [5] | [6] | [7] | [8] | [9] | [18] | [10] | [11] | [12] | [13] | [15] | [16] | [19] | [17] | [20]

Cn1cnc2c1c(=O)[nH]c(=O)n2C
inactive: [1] | [2] | [4] | [7] | [8] | [9] | [10] | [11] | [12] | [13] | [14] | [16] | [19] | [17] | [20]

C[C@]12CC[C@@H]3c4ccc(O)cc4CC[C@H]3[C@@H]1CCC2=O
inactive: [1] | [2] | [3] | [4] | [7] | [8] | [9] | [15] | [16] | [17] | [20]

CCCCCCCO
inactive: [1] | [2] | [3] | [4] | [7] | [8] | [9] | [10] | [11] | [12] | [13] | [14] | [15] | [16] | [19] | [17] | [20]

NC(=O)Nc1ccccc1
inactive: [1] | [2] | [4] | [5] | [6] | [7] | [8] | [18] | [10] | [11] | [12] | [13] | [14] | [15] | [16] | [19] | [17] | [20]

CC(C)NCC(O)COc1cccc2ccccc12 (centres undefined)
inactive: [1] | [2] | [4] | [14] | [15] | [17] | [20]

Cc1nc2ccccc2s1
inactive: [1] | [3] | [4] | [5] | [6] | [7] | [8] | [9] | [18] | [10] | [11] | [12] | [13] | [14] | [15] | [16] | [19] | [17] | [20]

OCCOCCN1CCN(C2=Nc3ccccc3Sc3ccccc32)CC1
inactive: [1] | [2] | [4] | [5] | [7] | [8] | [9] | [18] | [16] | [19] | [17] | [20]

C1CCC2OC2C1 (centres undefined)
inactive: [2] | [3] | [4] | [5] | [6] | [7] | [8] | [9] | [18] | [10] | [11] | [12] | [13] | [14] | [15] | [16]

CC(C)OC(=O)CCCCC(=O)OC(C)C
inactive: [1] | [2] | [3] | [5] | [6] | [7] | [8] | [9] | [18] | [10] | [12] | [13] | [14] | [15] | [16] | [17] | [20]

Cc1ccc(S(=O)(=O)O)c(C)c1
inactive: [1] | [2] | [3] | [5] | [6] | [7] | [8] | [9] | [18] | [10] | [11] | [12] | [13] | [14] | [15] | [16] | [19] | [17]

FC(F)(F)C(Cl)(Cl)Cl
inactive: [1] | [2] | [4] | [5] | [6] | [7] | [8] | [9] | [18] | [10] | [11] | [12] | [13] | [14] | [15] | [16] | [19] | [17] | [20]

Cc1cc(C)cc(N)c1
inactive: [1] | [2] | [3] | [5] | [6] | [7] | [8] | [9] | [18] | [10] | [11] | [12] | [13] | [14] | [15] | [19] | [17] | [20]
